A short description of experiment [1]: qHTS for differential inhibitors of proliferation of Plasmodium falciparum line Dd2 (AID 1882). Further: nearly all actives have a fitted effect of over 65% in size. The note with it: Potency: Plasmodium falciparum Dd2 proliferation inhibition. Summed up: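 Dd2-infected erythrocytes (0.3% parasitemia, 2.5% hematocrit final) incubated with compound 72 h at 37 C, 5% CO2; lysed with saponin/Triton buffer containing SYBR Green I, incubated overnight in the dark, then read by fluorescence (485/535 nm). Normalized to 0.29 uM artemisinin and DMSO.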
(Quantitative high-throughput screening tests each substance at several concentrations.)

Experiment [2] deals with ATP-dependent DNA helicase Q1 (Homo sapiens) (UniProt P46063). The experiment is described as follows: qHTS Validation Assay for Inhibitors of RecQ-Like Dna Helicase 1 (RECQ1) (AID 2353). Further: potency means the concentration at half of the fitted maximal effect. Summed up:
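50 nM RECQ1T1 preincubated 15 min with compound in Tris pH 8.0 buffer with MgCl2, DTT, Tween-20 and 2.5 ug/ml poly(dI-dC); started with 200 nM TAMRA/BHQ-2 forked duplex and 2 mM ATP. Unwinding read as fluorescence (525/598 nm), two reads 2 h apart.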

Experiment [3] has as its target RecQ-like DNA helicase BLM (Homo sapiens) (UniProt P54132). The experiment is described as follows: qHTS Validation Assay for Inhibitors of Bloom's syndrome helicase (BLM) (AID 2364). Further: potency means the concentration at half of the fitted maximal effect. An outline of the steps: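 Forked 20-bp duplex substrate (200 nM, TAMRA/BHQ-2) plus 2 mM ATP added after 15 min compound preincubation with 50 nM enzyme, pH 8.0, poly(dI-dC) 2.5 ug/ml. Strand separation followed by fluorescence (525/598 nm) over 2 h, normalized to enzyme-free and DMSO controls.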

A short description of experiment [4]: Cytometric Cell-Based qHTS for Inhibitors of the mTORC1 Signaling Pathway in MEF (Tsc2-/-, p53-/-) Cells (AID 2660).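 Further: Tsc2 and p53 null MEFs carrying empty vector with compound for 24 h; percent of cells above a phospho-rpS6 to PI ratio cutoff in each well.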 An outline of the steps: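 Immunofluorescence qHTS of rpS6 Ser235/236 phosphorylation: MEFs (Tsc2-/-, p53-/-) treated 24 h, 37 C, in DMEM + 10% FBS. Alexa-488 signal normalized to PI count, referenced to rapamycin (7.5 nM) and DMSO; PI cell number recorded for viability.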

Experiment [5] can be described thus: High Content Imaging Cell-Based qHTS for Inhibitors of the mTORC1 Signaling Pathway in MEF (Tsc2-/-, p53-/-) Cells (AID 2666).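 Further: percent of cells scored positive for phospho-rpS6 Ser235/236 immunostaining by imaging.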 The note with it: at 38.3 µM (top of the series). An outline of the steps: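 Cells were plated, dosed with compound after 24 hrs, and incubated another 24 hrs at 37 degree Celsius. Fixed cells were immunostained for phospho-rpS6 Ser235/236 and counterstained, and the normalized signal was scored as % active cells against rapamycin and DMSO controls.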

A short description of experiment [6]: High Content Imaging Cell-Based qHTS for Inhibitors of the mTORC1 Signaling Pathway in MEF Cells (AID 2667).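 Further: Tsc2-/- p53-/- MEFs stably re-expressing wild-type Tsc2 exposed 24 h.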 Summed up:
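Immunofluorescence for rpS6 phosphorylation in MEFs of Tsc2-/-, p53-/- background rescued with WT Tsc2. Compound exposure lasted 24 hrs. Inhibition was scored against rapamycin-treated control wells.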

A short description of experiment [7]: Cytometry Cell-Based qHTS for Inhibitors of the mTORC1 Signaling Pathway in MEF cells (AID 2668).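 Further: Tsc2-/- p53-/- mouse embryonic fibroblasts stably re-expressing wild-type Tsc2; percent cells positive for phospho-rpS6 Ser235/236 relative to propidium iodide stain.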 Summed up: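 MEFs (Tsc2-/-, p53-/- stably expressing WT Tsc2) treated 24 h at 37 degree Celsius, fixed, stained with Alexa-488 anti-phospho-rpS6 Ser235/236 and propidium iodide; Acumen laser scanning. Reported as % positive cells, phospho-S6 normalized to PI.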

A short description of experiment [8]: Validation screen for small molecules that induce DNA re-replication in MCF 10A normal breast cells (AID 463097). Further: nearly all actives have a fitted effect of over 60% in size. Summed up: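 MCF 10A cells exposed to compound 48 hr at 37 C, 5% CO2, then Hoechst-stained 40 min. Laser-scanning imaging of nuclear DNA content (405 nm ex, 500-530 nm em); re-replication scored as rise in nuclei with elevated fluorescence intensity.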

Experiment [9] deals with Ubiquitin carboxyl-terminal hydrolase 2 (Homo sapiens) (UniProt O75604). The experiment is described as follows: qHTS Validation Assay for Inhibitors of Ubiquitin-specific Protease USP2a Using CHOP2 as the Reporter (AID 463106). Further: potency means the concentration at half of the fitted maximal effect. Summed up: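 10nM USP2 core + cpd, 30min RT; add 25nM Ub-CHOP2/25nM substrate; 60min RT; FI 485/531nm. Buffer Tris pH 8.0, CaCl2, BME, CHAPS. Norm. to NEM = 100% inhibition; time-zero read flags fluorescent artifacts.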
Ubiquitin carboxyl-terminal hydrolase 2 (Homo sapiens), sequence (O75604 whole entry, looked up): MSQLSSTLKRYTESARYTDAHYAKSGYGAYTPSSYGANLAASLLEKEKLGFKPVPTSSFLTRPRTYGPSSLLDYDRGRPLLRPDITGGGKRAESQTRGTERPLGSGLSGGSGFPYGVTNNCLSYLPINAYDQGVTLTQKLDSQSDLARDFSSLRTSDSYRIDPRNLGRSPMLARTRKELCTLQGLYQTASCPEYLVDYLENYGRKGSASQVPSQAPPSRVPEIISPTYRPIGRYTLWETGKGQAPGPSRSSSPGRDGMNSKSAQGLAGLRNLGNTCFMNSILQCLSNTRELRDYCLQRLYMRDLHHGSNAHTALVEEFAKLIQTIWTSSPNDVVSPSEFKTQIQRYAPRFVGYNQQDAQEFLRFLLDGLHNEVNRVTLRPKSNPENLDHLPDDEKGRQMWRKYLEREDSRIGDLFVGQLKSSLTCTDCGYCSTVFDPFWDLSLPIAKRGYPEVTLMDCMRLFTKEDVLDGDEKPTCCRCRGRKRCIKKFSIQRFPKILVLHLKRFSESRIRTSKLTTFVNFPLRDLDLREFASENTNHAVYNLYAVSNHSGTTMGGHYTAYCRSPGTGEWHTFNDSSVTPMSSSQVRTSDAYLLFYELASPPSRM

In experiment [10] the target is Tumor susceptibility gene 101 protein (Homo sapiens) (UniProt Q99816). The experiment is described as follows: qHTS Validation Assay for Iinhibitors of HIV-1 Budding by Blocking the Interaction of PTAP/TSG101 (AID 485342; calls by dose curve). Summed up:
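Tsg101 binding domain (10 uM) with FITC-labeled PTAP peptide (50 nM) in HEPES pH 7.5 buffer, 20 min at r.t. with compounds. Binding measured by fluorescence polarization.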

Experiment [11] addresses Beta-2 adrenergic receptor (Homo sapiens) (UniProt P07550). The experiment is described as follows: qHTS validation assay of beta-arrestin-biased ligands of beta2-adrenergic receptor (AID 485366). An outline of the steps:
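Arrestin-recruitment (Tango) reporter: ligand-bound beta2-AR recruits beta-arrestin, releasing tTA, which upregulates luciferase. Titrations of up to 46 microM incubated 18 hr at 37 degrees C before luminescent readout.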

Experiment [12] deals with ATP-dependent 6-phosphofructokinase (Trypanosoma brucei brucei) (UniProt O15648). As to the kind of experiment: qHTS Validation Assay to Find Inhibitors of T. brucei phosphofructokinase (AID 485368). Further: potency means the concentration at half of the fitted maximal effect. Summed up: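 Steps: substrate mix (0.5 mM F6P, 0.1 mM ATP, MgCl2, TEA pH 8.0); compound; 1.25 nM T. brucei PFK; 45 min RT; ATP depletion 10 min; ADP-to-ATP detection 10 min; luminescence read; curve fitting and classification.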

The target of experiment [13] is Thioredoxin reductase 1, cytoplasmic (Rattus norvegicus) (UniProt O89049). As to the kind of experiment: qHTS Assay for Substrates of Mammalian Selenoprotein Thioredoxin Reductase 1 (TrxR1) (AID 488772).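 Further: NADPH fluorescence in the first read after selenite addition and not the 8 min delta; a drop in NADPH fluorescence below the no-compound background marks a TrxR1 substrate.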 Summed up:
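Quantitative HTS in Tris-HCl buffer at pH 7.5 with EDTA and Tween-20, using rat TrxR1, 400 uM NADPH and 400 uM selenite (final). A fall in initial NADPH fluorescence relative to background marked substrate behaviour.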

Experiment [14] deals with Flap endonuclease 1 (Homo sapiens) (UniProt P39748). The experiment is described as follows: qHTS Validation Assay for the Inhibitors of Human Flap endonuclease 1 (FEN1) (AID 488816). Further: potency means the concentration at half of the fitted maximal effect. An outline of the steps:
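Readings taken at 0 and 15 min after starting the reaction with 50 nM (final) substrate supplied the signal. Compounds had first sat with 10 nM FEN1 reagent for 15 min at room temperature. Values come from Hill-equation concentration-response fits.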

The target of experiment [15] is M-phase phosphoprotein 8 (Homo sapiens) (UniProt Q99549). As to the kind of experiment: qHTS Validation Assay for Inhibitors for MPP8 Chromodomain Interactions with Methylated Histone Tails (AID 488949). Further: potency means the concentration at half of the fitted maximal effect; nearly all actives have a fitted effect of over 55% in size. An outline of the steps: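 MPP8 (50 nM) was pre-bound to 50 nM biotinylated H3(1-18)K9me3 peptide in PBS pH 7.4 with 0.01% Tween-20. Compounds were then added for 30 min at room temperature, and complex disruption was read by AlphaScreen with streptavidin donor and nickel-chelate acceptor beads.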
M-phase phosphoprotein 8 (Homo sapiens), sequence (Q99549 whole entry, looked up): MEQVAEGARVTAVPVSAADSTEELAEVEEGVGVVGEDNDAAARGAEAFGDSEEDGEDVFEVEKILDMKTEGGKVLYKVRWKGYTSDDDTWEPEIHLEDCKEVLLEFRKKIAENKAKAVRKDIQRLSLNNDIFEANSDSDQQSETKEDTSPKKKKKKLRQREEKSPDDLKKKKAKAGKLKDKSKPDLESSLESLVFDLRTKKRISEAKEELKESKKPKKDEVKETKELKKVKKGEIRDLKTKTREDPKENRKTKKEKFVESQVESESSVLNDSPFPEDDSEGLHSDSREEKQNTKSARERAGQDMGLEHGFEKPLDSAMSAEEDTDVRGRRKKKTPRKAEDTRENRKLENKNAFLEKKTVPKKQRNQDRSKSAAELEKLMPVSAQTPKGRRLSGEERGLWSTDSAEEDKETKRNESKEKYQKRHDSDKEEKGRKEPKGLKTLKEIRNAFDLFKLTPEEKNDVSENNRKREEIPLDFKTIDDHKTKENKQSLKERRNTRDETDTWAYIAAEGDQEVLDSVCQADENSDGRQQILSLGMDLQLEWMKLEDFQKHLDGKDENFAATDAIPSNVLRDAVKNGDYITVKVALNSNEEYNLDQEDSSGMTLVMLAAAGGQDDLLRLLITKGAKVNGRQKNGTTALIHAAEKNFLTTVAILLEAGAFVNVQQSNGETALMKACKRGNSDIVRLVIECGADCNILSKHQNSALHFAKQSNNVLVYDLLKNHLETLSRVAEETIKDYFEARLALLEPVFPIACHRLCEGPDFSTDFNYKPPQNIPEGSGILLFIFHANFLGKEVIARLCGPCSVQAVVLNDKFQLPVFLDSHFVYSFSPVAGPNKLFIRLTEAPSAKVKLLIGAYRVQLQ

In experiment [16] the target is Methanococcus maripaludis chaperonin (MmCpn) (UniProt Q6LX38). As to the kind of experiment: High-Throughput Screening for Modulators of Cytosolic Chaperonin Activity: MmCpn Primary Screen (AID 488978).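 Further: 50 nM MmCpn enzyme hydrolysing 30 µM ATP at 37 °C.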 An outline of the steps: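 MmCpn at 50 nM final was preincubated 5 min at RT with compound. ATP was then added at 30 uM final for 10 min at 37 C. ADP formed was detected by Transcreener HTRF (665/590 nm).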

For experiment [17], the target named is Transient receptor potential cation channel subfamily V member 1 (Homo sapiens) (UniProt Q8NER1). As to the kind of experiment: HTS Assay for Compounds that Act as Enhancers of the Vanilloid Receptor 1 (AID 488979). Summed up:
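Calcium influx kinetics via Fluo-8 (480/520 nm) in TRPV1-expressing cells, 2000/well cultured overnight at 35.5C. Compound-alone read 3 min (agonist phase), followed by EC20 capsaicin challenge for 2 min (enhancer phase).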

Experiment [18] has as its target Thyrotropin receptor (Homo sapiens) (UniProt P16473). As to the kind of experiment: qHTS Assay for Antagonists of the Thyroid Stimulating Hormone Receptor (AID 488980). An outline of the steps:
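TSHR-transfected HEK293 cells (2000/well) in HEPES-buffered HBSS with 70 uM RO 20-1724 were stimulated with 4 nM TSH (EC80, final) in the presence of compound. cAMP was measured by HTRF competition after lysis and 30 min at RT.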

Experiment [19] concerns the target D(1A) dopamine receptor (Homo sapiens) (UniProt P21728). The experiment is described as follows: HTS Assay for Allosteric Agonists of the Human D1 Dopamine Receptor: Primary Screen for Agonists (AID 488981). An outline of the steps:
(§1)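 Calcium flux in an inducible, force-coupled HEK293 Trex D1 line (overnight at 30 C): agonist mode is the 180 s kinetic read after compound; potentiator mode is the following 180 s read after dopamine at EC20.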

The target is the same in experiment [20]. The experiment is described as follows: HTS Assay for Allosteric Agonists of the Human D1 Dopamine Receptor: Primary Screen for Potentiators (AID 488982). Summed up: as §1
The target is the same in experiment [21]. The experiment is described as follows: HTS Assay for Allosteric Agonists of the Human D1 Dopamine Receptor: Primary Screen for Antagonists (AID 488983).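 Further: calcium flux response to an EC80 dopamine challenge measured with no-wash dye; nearly all actives have a fitted effect of over 65% in size.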 An outline of the steps: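 Cells are induced with tetracycline and incubated overnight at 30 C, then loaded with calcium dye for 30 to 90 minutes at room temperature. Compound addition is followed by a 180 s read, then an EC80 dopamine addition and another 180 s read.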

Data on 1 compound can be found in PubChem BioAssay (NCATS).

Where “and” joins values, the source holds several entries; their conditions need not be identical. Equal entries are not always repeated. Results filed as inconclusive are left out. Calls of active or inactive are those of the source. Unless noted, the call rests on the fitted dose curve; in most records, active means well fitted curve in the direction sought with a large enough effect; inconclusive means small, poorly fitted or top-dose-only effect, or another doubt; inactive means no such curve, though single readings can be large; an effect the other way counts as inactive or inconclusive.

D(1A) dopamine receptor (Homo sapiens), sequence (P21728 whole entry, looked up): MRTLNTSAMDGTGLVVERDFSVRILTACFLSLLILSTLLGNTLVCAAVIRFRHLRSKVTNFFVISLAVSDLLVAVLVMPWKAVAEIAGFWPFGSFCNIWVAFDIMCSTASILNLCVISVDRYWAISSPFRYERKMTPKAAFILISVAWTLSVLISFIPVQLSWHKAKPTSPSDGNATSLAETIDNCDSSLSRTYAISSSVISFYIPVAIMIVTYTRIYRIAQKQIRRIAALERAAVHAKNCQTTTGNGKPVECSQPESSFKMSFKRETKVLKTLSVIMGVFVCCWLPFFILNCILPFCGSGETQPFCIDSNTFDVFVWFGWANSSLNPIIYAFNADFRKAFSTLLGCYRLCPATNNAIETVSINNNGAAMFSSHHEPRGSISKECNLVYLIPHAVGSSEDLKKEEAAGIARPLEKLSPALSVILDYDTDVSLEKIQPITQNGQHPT
Transient receptor potential cation channel subfamily V member 1 (Homo sapiens), sequence (Q8NER1 whole entry, looked up): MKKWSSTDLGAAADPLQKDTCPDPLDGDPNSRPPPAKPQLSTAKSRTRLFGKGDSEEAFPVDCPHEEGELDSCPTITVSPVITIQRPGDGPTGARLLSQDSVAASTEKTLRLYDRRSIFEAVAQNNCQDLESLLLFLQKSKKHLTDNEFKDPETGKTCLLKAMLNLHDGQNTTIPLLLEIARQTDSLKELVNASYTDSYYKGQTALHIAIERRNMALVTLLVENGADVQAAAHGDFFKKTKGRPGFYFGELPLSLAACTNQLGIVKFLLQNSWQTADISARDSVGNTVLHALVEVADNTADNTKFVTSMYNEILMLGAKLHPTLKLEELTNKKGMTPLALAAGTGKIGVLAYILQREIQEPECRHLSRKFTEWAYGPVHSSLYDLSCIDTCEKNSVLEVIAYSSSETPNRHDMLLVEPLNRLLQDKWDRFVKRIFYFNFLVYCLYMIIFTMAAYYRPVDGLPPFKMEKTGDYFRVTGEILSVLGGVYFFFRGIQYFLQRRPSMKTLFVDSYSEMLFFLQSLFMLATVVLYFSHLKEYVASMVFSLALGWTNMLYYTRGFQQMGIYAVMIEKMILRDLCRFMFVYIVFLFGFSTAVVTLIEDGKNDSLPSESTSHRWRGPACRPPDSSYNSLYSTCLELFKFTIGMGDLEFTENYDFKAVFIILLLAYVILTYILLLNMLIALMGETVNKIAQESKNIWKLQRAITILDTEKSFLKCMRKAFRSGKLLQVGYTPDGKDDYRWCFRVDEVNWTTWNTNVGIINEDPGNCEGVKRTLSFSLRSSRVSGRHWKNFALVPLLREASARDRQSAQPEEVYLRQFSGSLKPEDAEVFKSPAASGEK
ATP-dependent DNA helicase Q1 (Homo sapiens), sequence (P46063 whole entry, looked up): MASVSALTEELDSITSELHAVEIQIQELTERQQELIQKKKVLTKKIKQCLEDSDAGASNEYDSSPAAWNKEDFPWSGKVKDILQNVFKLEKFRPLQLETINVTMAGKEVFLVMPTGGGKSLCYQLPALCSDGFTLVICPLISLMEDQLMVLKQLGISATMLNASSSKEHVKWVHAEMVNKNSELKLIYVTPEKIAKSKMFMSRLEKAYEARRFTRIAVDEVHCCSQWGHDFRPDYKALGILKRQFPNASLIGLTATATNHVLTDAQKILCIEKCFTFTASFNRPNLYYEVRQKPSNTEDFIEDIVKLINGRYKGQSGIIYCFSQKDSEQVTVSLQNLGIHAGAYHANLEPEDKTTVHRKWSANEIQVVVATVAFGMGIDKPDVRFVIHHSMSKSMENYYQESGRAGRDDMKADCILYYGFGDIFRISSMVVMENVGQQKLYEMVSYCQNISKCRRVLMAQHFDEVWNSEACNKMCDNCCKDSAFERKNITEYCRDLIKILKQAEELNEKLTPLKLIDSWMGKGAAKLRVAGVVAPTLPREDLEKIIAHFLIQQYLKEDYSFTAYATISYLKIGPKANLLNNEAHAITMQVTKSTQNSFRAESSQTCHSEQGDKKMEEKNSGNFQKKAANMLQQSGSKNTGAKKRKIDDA
Flap endonuclease 1 (Homo sapiens), sequence (P39748 whole entry, looked up): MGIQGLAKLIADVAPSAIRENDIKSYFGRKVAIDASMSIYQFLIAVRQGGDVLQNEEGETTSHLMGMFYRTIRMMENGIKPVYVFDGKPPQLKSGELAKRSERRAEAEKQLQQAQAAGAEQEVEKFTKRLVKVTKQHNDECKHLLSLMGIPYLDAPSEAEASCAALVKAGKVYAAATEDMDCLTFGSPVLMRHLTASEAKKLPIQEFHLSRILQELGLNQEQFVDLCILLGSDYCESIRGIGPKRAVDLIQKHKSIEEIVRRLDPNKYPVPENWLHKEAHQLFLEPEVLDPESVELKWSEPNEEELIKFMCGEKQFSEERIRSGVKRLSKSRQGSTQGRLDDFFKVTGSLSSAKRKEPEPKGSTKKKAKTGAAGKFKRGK
Tumor susceptibility gene 101 protein (Homo sapiens), sequence (Q99816 whole entry, looked up, the tested form may be a part): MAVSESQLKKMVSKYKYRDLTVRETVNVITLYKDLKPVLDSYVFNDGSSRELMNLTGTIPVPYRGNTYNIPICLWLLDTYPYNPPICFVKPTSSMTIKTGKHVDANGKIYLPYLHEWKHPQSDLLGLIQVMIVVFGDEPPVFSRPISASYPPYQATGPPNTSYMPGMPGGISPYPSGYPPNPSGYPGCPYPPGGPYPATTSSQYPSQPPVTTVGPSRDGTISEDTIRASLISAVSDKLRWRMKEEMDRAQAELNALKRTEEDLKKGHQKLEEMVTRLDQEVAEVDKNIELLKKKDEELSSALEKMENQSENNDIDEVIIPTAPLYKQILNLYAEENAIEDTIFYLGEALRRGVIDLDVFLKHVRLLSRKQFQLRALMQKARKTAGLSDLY
Thioredoxin reductase 1, cytoplasmic (Rattus norvegicus), sequence (O89049 whole entry, looked up): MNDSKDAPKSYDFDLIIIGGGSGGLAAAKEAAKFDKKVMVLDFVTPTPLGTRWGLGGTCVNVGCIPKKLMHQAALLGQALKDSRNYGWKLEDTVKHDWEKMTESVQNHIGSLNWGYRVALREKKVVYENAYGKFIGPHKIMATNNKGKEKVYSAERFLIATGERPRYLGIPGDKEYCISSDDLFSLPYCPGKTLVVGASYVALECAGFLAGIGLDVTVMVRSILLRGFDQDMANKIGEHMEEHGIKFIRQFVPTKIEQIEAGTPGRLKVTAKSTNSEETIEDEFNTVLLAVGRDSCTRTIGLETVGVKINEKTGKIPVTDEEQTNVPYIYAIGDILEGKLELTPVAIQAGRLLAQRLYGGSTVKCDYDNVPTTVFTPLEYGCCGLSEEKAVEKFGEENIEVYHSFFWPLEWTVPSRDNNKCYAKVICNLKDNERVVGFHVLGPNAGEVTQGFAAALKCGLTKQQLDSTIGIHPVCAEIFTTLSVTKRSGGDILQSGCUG

For the compound `Nc1c(S(=O)(=O)O)cc(Nc2ccc(Nc3nc(Cl)nc(Nc4ccc(S(=O)(=O)O)cc4)n3)c(S(=O)(=O)O)c2)c2c1C(=O)c1ccccc1C2=O`, the Potency entry in experiment [1], in experiment [6], in experiment [7] and in [8] was “inactive” each time. The Potency is 1000 nM (active) in experiment [2]; 6310 nM (active) in experiment [3]; 4650 nM (active) in [9]; 2390 nM (active) in [12]; 947 nM (active) in experiment [14]; 1.58 µM (active) and 844 nM (active) in experiment [15]. Also, the call in experiment [4], in [5], in [10], in experiment [11], in experiment [13] and in [16] was inactive. Also, the outcome in experiment [17], in experiment [18], in experiment [19], in [20] and in [21] was inactive.
